Counter-ions that a name gives are not always drawn. Values without a mark were called inactive.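 The calls were made as follows: active = score above 5; some higher scores were not called.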

The assay relates to S. cerevisiae SK1 pCDA2-eGFP (USY613), sporulating. Briefly: CDA2-GFP sporulation assay sensitivity score (z-score vs DMSO controls); higher = stronger inhibition of sporulation, active = hit call of the paper.
As to `CN(CCOc1ccc(CC2SC(=O)NC2=O)cc1)c1ccccn1` (stereo unspecified) [Rosiglitazone maleate] (stock concentration (mM, diluted 1:100): 7.6), the “CDA2-GFP sporulation assay sensitivity score” value was 1.38.
Regarding `COCC1=C(C(=O)OC(C)OC(=O)OC(C)C)N2C(=O)[C@@H](NC(=O)/C(=N\OC)c3csc(N)n3)[C@H]2SC1` (stereo partly specified) [Cefpodoxime proxetil] (stock concentration (mM, diluted 1:100): 7.7), the “CDA2-GFP sporulation assay sensitivity score” value was -0.83.
Then `CCOC(=O)[C@H](CCc1ccccc1)N[C@H]1CCc2ccccc2N(CC(=O)O)C1=O` [Benazepril hydrochloride] (stock concentration (mM, diluted 1:100): 9.2), with -1.49.
The same measure for `CNNCc1ccc(C(=O)NC(C)C)cc1` [Procarbazine hydrochloride] (stock concentration (mM, diluted 1:100): 8.6): -0.1; for `CC(C)[C@H](N)C(=O)OCCOCn1cnc2c(=O)nc(N)[nH]c21` [Valaciclovir hydrochloride] (stock concentration (mM, diluted 1:100): 9): 0.8; for `O=C(O[C@@H]1Cc2c(O)cc(O)cc2O[C@@H]1c1cc(O)c(O)c(O)c1)c1cc(O)c(O)c(O)c1` [Epigallocatechin gallate] (stock concentration (mM, diluted 1:100): 10): -1.44.
The same measure for `CN(C)CCCSc1ccccc1NC(=O)/C=C/c1ccccc1` [Cinanserin] (stock concentration (mM, diluted 1:100): 10): 1.28; for `C=CC1=C(C(=O)O)N2C(=O)[C@@H](NC(=O)/C(=N\O)c3csc(N)n3)[C@H]2SC1` [Cefdinir] (stock concentration (mM, diluted 1:100): 10): 3.95; for `NC1CCN(c2cccc(Cl)n2)CC1` (stock concentration (mM, diluted 1:100): 10): 13.8 (active).
Take `CN(Cc1cnc2nc(N)nc(N)c2n1)c1ccc(C(=O)N[C@@H](CCC(=O)O)C(=O)O)cc1` [Methotrexate] (stock concentration (mM, diluted 1:100): 14.6): the “CDA2-GFP sporulation assay sensitivity score” value was -2.22.
Then `CC(=O)OCC(CCn1cnc2cnc(N)nc21)COC(C)=O` [Famciclovir] (stock concentration (mM, diluted 1:100): 10), with 0.31.
Then `CN(C)CCC(c1ccc(Cl)cc1)c1ccccn1` (stereo unspecified) [Chlorpheniramine] (stock concentration (mM, diluted 1:100): 10), with -1.3; and `CC(C)c1ccc2c(c1)c(SC(C)(C)C)c(CC(C)(C)C(=O)O)n2Cc1ccc(Cl)cc1` [Tocris-1311] (stock concentration (mM, diluted 1:100): 10), with 11.2 (active).
The same measure for `CSc1nc2cc(Cl)c(Oc3cccc(Cl)c3Cl)cc2[nH]1` [Triclabendazole] (stock concentration (mM, diluted 1:100): 10): 0.58; for `O=C1c2c(O)cc(O)cc2OC(c2ccc(O)c(O)c2)C1O` (stereo unspecified) [Taxifolin] (stock concentration (mM, diluted 1:100): 10): -0.07; for `CCN(CC)CC(=O)Nc1c(C)cccc1C` [Lidocaine] (stock concentration (mM, diluted 1:100): 9.6): 0.09.
In the case of `CC(=O)SCC(Cc1ccccc1)C(=O)NCC(=O)OCc1ccccc1` (stereo unspecified) [Acetorphan] (stock concentration (mM, diluted 1:100): 10), the “CDA2-GFP sporulation assay sensitivity score” value is 0.9.
The same measure for `O=c1n(CCCN2CCN(c3cccc(Cl)c3)CC2)nc2ccccn12` [Trazodone hydrochloride] (stock concentration (mM, diluted 1:100): 10): 5.45; for `CC(N/C(=N\C#N)Nc1ccncc1)C(C)(C)C` (stereo unspecified) [Pinacidil monohydrate] (stock concentration (mM, diluted 1:100): 10): 1.62; for `C=CC1=C(C(=O)O)N2C(=O)[C@@H](NC(=O)/C(=N\OCC(=O)O)c3csc(N)n3)[C@H]2SC1` [Cefixime trihydrate] (stock concentration (mM, diluted 1:100): 10): 2.05.
As to `CC(Oc1c(Cl)cccc1Cl)C1=NCCN1` (stereo unspecified) [Lofexidine hydrochloride] (stock concentration (mM, diluted 1:100): 10), the “CDA2-GFP sporulation assay sensitivity score” value is 7.06.
The same measure for `O=C1CC[C@@H](C(=O)N2CSC[C@H]2C(=O)O)N1` [Pidotimod] (stock concentration (mM, diluted 1:100): 10): 0.46; for `C#C[C@]1(O)CC[C@H]2[C@@H]3[C@H](C)CC4=C(CCC(=O)C4)[C@H]3CC[C@@]21C` [Tibolone] (stock concentration (mM, diluted 1:100): 10): 5.97.
Consider `CC1(C)S[C@@H]2[C@H](/N=C/N3CCCCCC3)C(=O)N2[C@H]1C(=O)O` [Mecillinam] (stock concentration (mM, diluted 1:100): 10), for which the “CDA2-GFP sporulation assay sensitivity score” value was 0.59.
Then `CCCc1nc2c(C)cc(-c3nc4ccccc4n3C)cc2n1Cc1ccc(-c2ccccc2C(=O)O)cc1` [Telmisartan] (stock concentration (mM, diluted 1:100): 10), with -1.44; and `C[N+]1(C)CCC(OC(=O)C(O)(c2ccccc2)C2CCCC2)C1` (stereo unspecified) [Glycopyrrolate] (stock concentration (mM, diluted 1:100): 10), with 1.55; and `CCOC(=O)C1=C(C)NC(C)=C(C(=O)OCC)C1c1ccccc1/C=C/C(=O)OC(C)(C)C` [Lacidipine] (stock concentration (mM, diluted 1:100): 10), with 6.44.
Take `Cn1nnc2c(C(N)=O)ncn2c1=O` [Temozolomide] (stock concentration (mM, diluted 1:100): 10): the “CDA2-GFP sporulation assay sensitivity score” value is -0.1.
For the molecule `CC1CNc2c(cccc2S(=O)(=O)N[C@@H](CCCNC(=N)N)C(=O)N2CC[C@@H](C)C[C@@H]2C(=O)O)C1` (stereo partly specified) [Argatroban] (stock concentration (mM, diluted 1:100): 10.1), the “CDA2-GFP sporulation assay sensitivity score” value was -1.04.
Then `CC(C)(C)NCC(O)c1ccc(O)c(CO)c1` (stereo unspecified) [Salbutamol sulfate] (stock concentration (mM, diluted 1:100): 9.7), with -0.05; and `Nc1ccc2cn[nH]c2c1` [6-Aminoindazole] (stock concentration (mM, diluted 1:100): 10), with 2.67; and `CN1CCN(C2=Nc3cc(F)ccc3Cc3ccccc32)CC1` [Fluperlapine] (stock concentration (mM, diluted 1:100): 10), with 17.9 (active).
Turning to `C[C@H]1[C@H](OC(=O)CCC(=O)O)O[C@@H]2O[C@@]3(C)CC[C@H]4[C@H](C)CC[C@@H]1[C@@]24OO3` [Artesunate] (stock concentration (mM, diluted 1:100): 10), the “CDA2-GFP sporulation assay sensitivity score” value was 0.74.
As to `Cc1sc(N)c(C(=O)c2cccc(C(F)(F)F)c2)c1C` (stock concentration (mM, diluted 1:100): 10), the “CDA2-GFP sporulation assay sensitivity score” value was 11.1 (active).
In the case of `CN(CCO)CC(O)Cn1cnc2c1c(=O)n(C)c(=O)n2C` (stereo unspecified) [Xanthinol nicotinate] (stock concentration (mM, diluted 1:100): 10), the “CDA2-GFP sporulation assay sensitivity score” value is 2.12.
Then `CN(C)CCc1c[nH]c2ccc(Cn3cncn3)cc12` [Rizatriptan benzoate] (stock concentration (mM, diluted 1:100): 10), with -0.91.

For the origin of these results see the supplement of paper PMC3414501.
